Consider 14 compounds from PubChem BioAssay (NCI).

Holding throughout (assay): NCI-60 one-dose screen, 48 h (100 = growth as untreated, 0 = no growth, -100 = all killed)
The test system of one test is DU-145 prostate. Conditions: 10 µM unless noted.
The subject of a further test is K-562 leukemia. Conditions: 10 µM unless noted.
A further test concerns MALME-3M melanoma. Conditions: 10 µM unless noted.
A further test has as its system MDA-MB-231 breast. Conditions: 10 µM unless noted.
The next test concerns RXF 393 renal. Conditions: 10 µM unless noted.
A further test concerns SF-268 CNS. Conditions: 10 µM unless noted.
The test system of a further test is SF-295 CNS. Conditions: 10 µM unless noted.
For a further test, the system named is SF-539 CNS. Conditions: 10 µM unless noted.
A further test concerns UACC-257 melanoma. Conditions: 10 µM.
Another test concerns M14 melanoma. Conditions: 10 µM unless noted.

Molecules are shown by their SMILES. The panel holds about 83,000 compounds, 20% with a hit somewhere; the sample as a whole holds those more often.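 How to read the values: 0–100, growth inhibition (40 = 60% inhibited); 0, no net growth; -100 to 0, cell death (-40 = 40% of starting cells died; -100 = all dead).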 Values without a mark were called inactive. Activity calls are given as the source filed them. How the source made its calls: active means growth percent below 10; inactive means the rest.

On to `O=S(=O)(NC1CC2CCC1C2)c1ccc2c(c1)C(=NO)c1cc(S(=O)(=O)NC3CC4CCC3C4)ccc1-2` (stereo not given), for which the growth in the test with DU-145 prostate was 4.92% (active); in the test on K-562 leukemia it was 11.9%; with MALME-3M melanoma, -78.9% (active); with MDA-MB-231 breast, -21.9% (active); with RXF 393 renal it was -9.66% (active); in the test with SF-268 CNS, 8.95% (active). Moreover, the growth was 62.9% in the test with SF-295 CNS, -35% (active) with SF-539 CNS, 105% with UACC-257 melanoma and 24.9% in the test with M14 melanoma.

For the compound `O=c1[nH]c(CCl)nc2c1cnn2-c1ccccc1`, the growth was 98.6% with DU-145 prostate; 87.5% with K-562 leukemia; 110% with MALME-3M melanoma; 101% in the test with MDA-MB-231 breast; 94.1% in the test with RXF 393 renal; 99.9% in the test on SF-268 CNS. The growth was 110% in the test on SF-295 CNS, 97.1% in the test with SF-539 CNS, 96.2% in the test with UACC-257 melanoma and 95.7% with M14 melanoma.

Regarding `COc1ccc(/C=C/C(=O)c2nnn(-c3ccc(C(=O)O)cc3)c2C)cc1OC`, the growth is 104% with DU-145 prostate; 80.8% in the test on K-562 leukemia; 95.8% with MALME-3M melanoma; 96.7% in the test on MDA-MB-231 breast; 112% with RXF 393 renal; 99.4% in the test on SF-268 CNS. In addition, the growth with SF-295 CNS was 103%; with SF-539 CNS, 91.7%; in the test with UACC-257 melanoma, 97%; in the test with M14 melanoma it was 92.6%.

In the case of `CC1=C2C(=C[C@@](C)(COS(N)(=O)=O)[C@@H]2O)C(=O)[C@](C)(O)C12CC2`, the growth was 15.3% with DU-145 prostate; 97.2% in the test with K-562 leukemia; 88.3% with MALME-3M melanoma; 83% in the test on MDA-MB-231 breast; -30.2% (active) with RXF 393 renal; 32.2% in the test on SF-268 CNS. The growth in the test on SF-295 CNS was 20.5%; in the test on SF-539 CNS, 64.9%; with UACC-257 melanoma it was 89.3%; in the test with M14 melanoma it was 76.7%.

For `COc1ccc(-c2nc(SCCC(C)C)nc(N/N=C\c3ccc(O)cc3)c2C#N)cc1`, the growth in the test with DU-145 prostate was 59.7%; in the test on K-562 leukemia it was 42.2%; in the test on MALME-3M melanoma, 79.3%; in the test on MDA-MB-231 breast, 54.2%; in the test on RXF 393 renal it was 78%; with SF-268 CNS it was 55.7%. Also, the growth is 91.6% in the test on SF-295 CNS, 35.1% with SF-539 CNS, 111% in the test on UACC-257 melanoma and 76.6% in the test on M14 melanoma.

Consider `C[C@H]1[C@H](C)CC[C@]2(COC(=O)c3cccnc3)CC[C@]3(C)C(=CC[C@@H]4[C@@]5(C)CCCNC(C)(C)[C@@H]5CC[C@]43C)[C@H]12`, for which the growth was 84.4% in the test with DU-145 prostate; 14.3% with K-562 leukemia; 59.9% with MALME-3M melanoma; 79.3% with MDA-MB-231 breast; 81.9% in the test on RXF 393 renal; 76.3% in the test with SF-268 CNS. Moreover, the growth was 73.3% in the test on SF-295 CNS, 78.8% in the test on SF-539 CNS, 65.7% with UACC-257 melanoma and 79.1% with M14 melanoma.

On to `COc1cc(/C=N/Nc2ccnc3cc(Cl)ccc23)cc(OC)c1O`, for which the growth with DU-145 prostate was -24.6% (active); in the test with K-562 leukemia, -54.8% (active); in the test on MALME-3M melanoma, -88.3% (active); in the test with MDA-MB-231 breast it was -74.6% (active); in the test with RXF 393 renal, -86.8% (active); with SF-268 CNS, -37.3% (active). Moreover, the growth in the test on SF-295 CNS is -80.3% (active); in the test with SF-539 CNS, -85% (active); in the test with UACC-257 melanoma, 112%; in the test with M14 melanoma it was -90.1% (active).

Regarding `CN1CCN(c2ccc(NC(=O)Nc3ccc4c(ccn4-c4cccc(C(N)=O)n4)c3)cc2C(F)(F)F)CC1`, the growth is 77.2% in the test on DU-145 prostate; -13.8% (active) with K-562 leukemia; 16% in the test on MALME-3M melanoma; 74.8% with MDA-MB-231 breast; -12.9% (active) in the test with RXF 393 renal; 82.1% with SF-268 CNS. Moreover, the growth with SF-295 CNS is -54.7% (active); with SF-539 CNS, 6.11% (active); with UACC-257 melanoma, -14% (active); in the test on M14 melanoma, -47% (active).

In the case of `CC(=O)Nc1nc2c(s1)C1=CC[C@H]3[C@@H]4CC[C@H](C(C)=O)[C@@]4(C)CC[C@@H]3[C@@]1(C)CC2`, the growth in the test on DU-145 prostate is 85.9%; in the test on K-562 leukemia, 8.05% (active); in the test with MALME-3M melanoma, 72.6%; in the test on MDA-MB-231 breast it was 57.7%; in the test with RXF 393 renal, -29.3% (active); in the test on SF-268 CNS, 90.2%. Further, the growth in the test with SF-295 CNS is -16.9% (active); with SF-539 CNS, 40.2%; with UACC-257 melanoma, 73.2%; with M14 melanoma, 87%.

As for `O=[N+]([O-])c1ccc(-c2nnc(SCc3ccc(O)c4ncccc34)o2)cc1`, the growth was 29.5% in the test with DU-145 prostate; 17.6% in the test with K-562 leukemia; 21.5% in the test on MALME-3M melanoma; 38.1% in the test on MDA-MB-231 breast; 14.8% in the test with RXF 393 renal; 27.7% in the test with SF-268 CNS. For the same compound, the growth is 9.85% (active) in the test with SF-295 CNS, 23.5% in the test on SF-539 CNS, 18.6% with UACC-257 melanoma and 27.4% with M14 melanoma.

Regarding `O=S(=O)(Nc1ccc(C2CC2)cc1)c1ccc(-c2cnc(C3CC3)o2)cc1`, the growth in the test with DU-145 prostate is 88.5%; with K-562 leukemia it was 15.7%; in the test with MALME-3M melanoma, 66.6%; in the test with MDA-MB-231 breast, 72.5%; in the test on RXF 393 renal it was 74.6%; in the test on SF-268 CNS, 78%. Also, the growth with SF-295 CNS is 49.4%; in the test with SF-539 CNS, 62.9%; with UACC-257 melanoma it was 79.8%; in the test with M14 melanoma it was 53.6%.

Consider `O=C(NNc1nc2cc(F)c(F)cc2n2cccc12)c1ncccn1`, for which the growth is 26.8% in the test with DU-145 prostate; 20.8% with K-562 leukemia; 32.7% with MALME-3M melanoma; 42.1% with MDA-MB-231 breast; 48.8% in the test with RXF 393 renal; 17.3% with SF-268 CNS. The growth with SF-295 CNS is 14.7%; with SF-539 CNS, 10.9%; in the test on UACC-257 melanoma, 14.5%; with M14 melanoma, 1.46% (active).

In the case of `C/C(=N\NC(=S)Nc1ccc(Br)cc1)c1cc2ccccc2oc1=O`, the growth is 29.4% in the test on DU-145 prostate; 9.69% (active) in the test on K-562 leukemia; 24% in the test with MALME-3M melanoma; 23.2% in the test with MDA-MB-231 breast; -24.2% (active) with RXF 393 renal; 14.5% in the test on SF-268 CNS. For the same compound, the growth with SF-295 CNS is 32.1%; in the test on SF-539 CNS it was 20.9%; with UACC-257 melanoma it was 10.1%; with M14 melanoma, -28.8% (active).

`COc1ccc(Cn2cc3c(c2-c2cc(OC)c(OC)c(OC)c2)CCCc2cnoc2-3)cc1N`: the growth in the test with DU-145 prostate was 17.2%; in the test on K-562 leukemia, 20.3%; in the test on MALME-3M melanoma it was 54.9%; in the test on MDA-MB-231 breast, 35.2%; in the test with RXF 393 renal, -5.39% (active); in the test with SF-268 CNS, 58%. The growth was 0% (active) in the test on SF-295 CNS, 1.95% (active) with SF-539 CNS, 90.3% with UACC-257 melanoma and 0.685% (active) in the test on M14 melanoma.
